# High-throughput results (PubChem)
# This is one part of a sample in which hits are shown more often than they occur.
# Shiga inhibitor: inhibitors of Shiga toxin in Vero cells; Vero cells, Shiga toxin protein synthesis inhibition reporter; inhibition, % at 38.7 µM; 290,000 tested, 9.2% active; in the data active means inhibition mostly above about 28%, no sharp cut-off; inactive means mostly below about 43%
# RE007 growth inh: less growth of the S. pombe RE007 Vpr strain. 360,000 tested, 0.21% active. S. pombe RE007 Vpr strain, BacTiter-Glo ATP luminescence, 24 h. Potency, µM (doses to about 92.2 µM), hits mostly inhibitors; active means well fitted falling curve with a large enough effect; inconclusive means small, poorly fitted or top-dose-only effect; inactive means no such curve, though single readings can be large or run the other way; further: nearly all actives have a fitted effect of over 50% in size
#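 Fission yeast strain RE007, carrying one chromosomally integrated HIV-1 vpr copy, was seeded at OD 0.01 in PMG+AL medium with 23 nL pinned compound. After 24 h at 30 °C and 99% humidity, viability was read by BacTiter-Glo luminescence.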
# Giardia FBPA inh: blocks Giardia fructose-bisphosphate aldolase activity | A8B2U2 | purified Giardia FBPA | Potency, µM (titrated, usually from 59.6 µM), hits mostly inhibitors | 290,000 tested, 0.71% active; further: nearly all actives have a fitted effect of over 55% in size
#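 40 nM FBPA preincubated 10 min at RT with compound (up to 57.5 uM final), then substrate plus GAPDH/TPI/NAD/arsenate coupling and diaphorase/resazurin added. Fluorescence read after 20 min at RT, 525/598 nm.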
# Tb PYK inh: blocks Trypanosoma brucei pyruvate kinase; TbPYK enzyme, Kinase-Glo Plus ATP luminescence, 45 min; Potency, µM (doses to about 76.8 µM), hits mostly inhibitors; AID 624173; Q57TT1; 410,000 tested, 0.12% active; further: nearly all actives have a fitted effect of over 50% in size
#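 ADP (130 uM final) triggers the TbPYK reaction after compound addition; incubation is 45 min at room temperature. Kinase-Glo Plus is then added and luminescence imaged. Normalized data are fitted to concentration-effect curves.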
# CHX counter: counter-screen for Shiga toxin inhibitors: cycloheximide protein synthesis inhibition; AID 2314; max response, %; cell reporter, cycloheximide protein synthesis inhibition counterscreen; 300,000 tested, 12% active; in the data active means max response mostly above about 13%, no sharp cut-off; inactive means mostly below about 14%; further: read at 38.3 µM for the half of the compounds with a filed dose
# LmPK inhibitor: inhibitors of Leishmania mexicana pyruvate kinase; Q27686; purified LmPK, Kinase-Glo ATP luminescence, 1 h; Potency, µM (doses to about 57.5 µM), hits mostly inhibitors; 290,000 tested, 0.37% active; AID 1721
# Target sequence (Q27686 whole entry, looked up): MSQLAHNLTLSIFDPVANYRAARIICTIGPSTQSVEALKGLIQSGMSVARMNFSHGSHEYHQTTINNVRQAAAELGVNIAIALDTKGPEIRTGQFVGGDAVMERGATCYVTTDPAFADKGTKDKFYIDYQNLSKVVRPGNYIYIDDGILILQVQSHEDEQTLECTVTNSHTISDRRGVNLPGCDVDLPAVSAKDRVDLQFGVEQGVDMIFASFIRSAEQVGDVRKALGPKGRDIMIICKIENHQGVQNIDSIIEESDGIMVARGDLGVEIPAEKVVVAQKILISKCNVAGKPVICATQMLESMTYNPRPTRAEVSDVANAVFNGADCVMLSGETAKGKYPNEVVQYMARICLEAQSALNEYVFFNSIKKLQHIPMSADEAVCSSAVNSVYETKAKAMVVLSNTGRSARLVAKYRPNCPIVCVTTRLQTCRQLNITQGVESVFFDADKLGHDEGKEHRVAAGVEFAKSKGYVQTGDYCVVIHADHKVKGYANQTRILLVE
#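 Screened at intermediate enzyme activity to detect both inhibitors and activators: LmPK at 0.1 nM, with a 0.5 nM enzyme column as activation reference. PEP 0.5 mM, ADP 0.1 mM; ATP detected by luminescence after 1 h.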
# Numbers stand for hits; i = inactive; ? = inconclusive; nt = no result shown; [ ] = remark or other dose. Unless noted, the call rests on the fitted dose curve; in most records, active means well fitted curve in the direction sought with a large enough effect; inconclusive means small, poorly fitted or top-dose-only effect, or another doubt; inactive means no such curve, though single readings can be large; an effect the other way counts as inactive or inconclusive.
SMILES,Shiga inhibitor,RE007 growth inh,Giardia FBPA inh,Tb PYK inh,CHX counter,LmPK inhibitor
COc1cc(OC)cc(C(=O)N2CC(=O)Nc3ccc(Cl)cc3C2c2ccccc2)c1 (stereo unspecified),nt,nt,nt,i,nt,nt
O=C1NC(=O)N(c2ccccc2)C(=O)/C1=C/C=C/c1ccco1,57.2,i,i,?,36.1,i
Cc1[nH]c2ccccc2c1C(=O)/C=C/c1ccccc1Cl,81,i,i,i,40,i
COc1ccc(Nc2nnc(SCC(=O)NC3CC3)s2)cc1,nt,i,nt,i,nt,nt
O=S(=O)(NC1CCSc2ccccc21)c1ccc(Cl)nc1 (stereo unspecified),i,i,i,i,i,i
COc1cccc(OCc2cc(C(=O)NCc3ccc4c(c3)OCO4)no2)c1,48,i,nt,i,44,i
Cc1ccc(NC(=O)C2(C)Cc3ccccc3C(=O)O2)c(C)c1 (stereo unspecified),nt,nt,nt,i,nt,nt
COc1ccc(C(=O)N/N=C/c2ccc(OC)c(CN3CCCc4ccccc43)c2)cc1,i,i,i,i,9.4,i
CCCNC(=O)NC(=O)COC(=O)CNS(=O)(=O)/C=C/c1ccccc1,i,i,i,i,i,i
Cc1ccc(-n2nc(-c3ccccc3)cc2Nc2ccccc2N)cc1,i,i,i,i,i,i
CC1(/[N+]([O-])=C/c2ccccc2F)CCCCC1=O (stereo unspecified),i,i,i,i,i,i
COc1ccccc1NC(=O)C1=C(C)Nc2nc(SCc3ccccc3Cl)nn2C1c1ccncc1 (stereo unspecified),nt,nt,nt,i,nt,nt
CN1CCCC2(CCN(C(=O)Oc3ccccc3)CC2)C1,nt,nt,i,i,nt,nt
COc1ccc(C(=O)CC(=O)C(=O)Nc2cccc(F)c2)cc1,50,i,i,i,19,i
COC(=O)C1CCN(C(=O)CSc2nc3ccc(OC)cc3[nH]2)CC1,i,i,i,i,i,i
Nc1oc2ccccc2c(=O)c1-c1ccc2c(c1)OCO2,72,i,i,i,41,i
Cc1ccc(C(=O)N/N=C\c2ccc[nH]2)cn1,i,i,i,i,19,i
CCOC(=O)c1ccc(NC(=O)N2CCOc3ccccc32)cc1,nt,nt,nt,i,nt,nt
CCN(CC)c1ccc(/C=C(/C#N)c2nc3ccccc3[nH]2)c(OC(C)C)c1,119,i,i,i,48,i
O=C(Nc1nnc(SCC(=O)N2CCCc3ccccc32)s1)c1ccccc1,41,i,i,i,34,i
COc1cccc2cc(C(=O)CS(=O)(=O)c3ccc(C(C)(C)C)cc3)c(=O)oc12,i,i,nt,i,i,i
Cc1ccc(N2C(=O)NC(=O)/C(=C\C=C\c3ccco3)C2=O)cc1C,i,i,i,i,17.8,i
CC(C)c1nnc(NC(=O)c2cccnc2)s1,i,i,i,i,30.7,i
CCOC(=O)/C(=N/Nc1ccc(OC)cc1)N1CCCc2ccccc21,41.3,i,15.8µM,i,i,i
COCCn1c(C)cc(C(=O)CSc2ncn[nH]2)c1C,71,i,i,i,36,i
SMILES,Shiga inhibitor,RE007 growth inh,Giardia FBPA inh,Tb PYK inh,CHX counter,LmPK inhibitor
O=c1cc(-c2ccccc2)nc2cc(-c3ccco3)[nH]n12,i,i,i,i,17.6,i
CCOc1ccc(C(=O)c2ccc(O)c(O)c2O)cc1,nt,nt,16µM,nt,nt,nt
C/C(=N/NC(=O)c1cc(C)[nH]n1)c1ccco1,41.7,i,i,i,26.6,i
CCCCCCOc1ccc(/C(C)=N/NC2=NCCN2)cc1,i,35µM,?,i,i,i
COCCN1CCN(C(=O)C2CCC(=O)N(Cc3ccccc3F)C2)CC1 (stereo unspecified),i,i,nt,i,i,i
COc1ccccc1Nc1nc(N)nc(CSC(=S)N2CCN(c3ccccc3)CC2)n1,i,i,i,i,i,i
O=C(c1ccc(C(F)(F)F)cc1)C1CCCN(C(=O)CN2C(=O)CSC2=O)C1 (stereo unspecified),52.8,i,i,i,25.4,i
O=C(Cc1ccc(Br)cc1)NC1CCSC1=O (stereo unspecified),i,i,i,i,i,i
Cc1nc2cc(NC(=O)NCCC3=CCCCC3)ccc2o1,57,i,i,i,19,i
CCOC(=O)CN1C(=O)S/C(=C/C=C/c2ccc(N(C)C)cc2)C1=O,i,i,i,i,30,i
COc1ccc([N+](=O)[O-])c2c1CCN2C(=O)CC[C@H](N)C(=O)O,nt,nt,i,nt,nt,nt
Cc1ccc(Nc2ccc(N3CCN(C(=O)c4cccc([N+](=O)[O-])c4)CC3)nn2)cc1,nt,nt,nt,i,nt,nt
CCCCc1ccc(NC(=O)CC(C)(C)C)cc1,164.2,i,i,i,144.0,i
COc1cccc(C2=Nn3c(nnc3-c3ccccc3C)SC2)c1,i,nt,9.98µM,nt,i,nt
CS(=O)(=O)c1cccc(C(=O)OCC(=O)c2ccc3c(c2)OCCO3)c1,nt,i,nt,i,nt,nt
COc1ccc(Nc2nccc(-c3cccc(N)c3)n2)cc1,71,i,i,i,68,i
c1cnc2c(OCc3cn4cccnc4n3)cccc2c1,i,i,i,i,27.9,i
Cc1ccc(C(=O)c2ccc(C(F)(F)F)cc2)cc1,i,nt,i,nt,i,nt
CCCn1c(-c2ccc(F)cc2)nc2c(NCCN3CCOCC3)nc(C)nc21,nt,nt,i,nt,nt,nt
Clc1cccc(N2CCN(c3nc4ccccc4c4nc(-c5cccnc5)nn34)CC2)c1,nt,nt,nt,i,nt,nt
CC1(C)CC(=O)C(N=Nc2ccc(C(F)(F)F)cc2[N+](=O)[O-])=C(O)C1,i,i,i,i,i,i
N#CCC(=O)N/N=C/c1cc([N+](=O)[O-])ccc1N1CCCC1,46.7,i,i,i,i,i
O=C1C2C3C=CC(C3)C2C(=O)N1c1ccc(-c2nc3ccccc3o2)cc1 (stereo unspecified),i,i,i,i,29,i
O=C(CSc1ncn[nH]1)Nc1ccc(Br)cc1F,i,i,i,i,25,i
CSc1ccc(/C=N/Nc2ccc(Cl)c(C(=O)O)c2)cc1,189,i,i,i,52,i
SMILES,Shiga inhibitor,RE007 growth inh,Giardia FBPA inh,Tb PYK inh,CHX counter,LmPK inhibitor
CS(=O)(=O)c1ccc(S(=O)(=O)N2CCN(C(=O)C(O)c3ccccc3)CC2)cc1 (stereo unspecified),nt,i,nt,nt,nt,nt
Nn1c(SCC(=O)Nc2ccccc2F)nnc1-c1cccnc1,i,i,i,i,i,i
COC(=O)C1C(=O)c2c([nH]c(C(=O)OC3CCCC3)c2C)CC1C (stereo unspecified),i,i,i,i,47,i
COc1ccc(C(C(=O)NC(C)(C)C)N(Cc2cccnc2)C(=O)CCC(=O)Nc2cc(C)on2)cc1 (stereo unspecified),i,i,i,i,i,i
C=C(C1=CCN(S(=O)(=O)C(C)(C)C)[C@@H]1CCO)c1ccccc1,nt,i,nt,i,nt,nt
CCN(CC)S(=O)(=O)c1cc(NC(=O)c2n[nH]c(=O)c3ccccc23)ccc1C,i,i,i,i,21,i
COCCNC(=S)N/N=C/c1ccccc1C(=O)O,i,i,?,i,i,i
c1ccc2sc(NC3=NCN(CCN4CCOCC4)CN3)nc2c1,i,i,i,i,i,i
COC(=O)CNC(=O)COC(=O)Cc1ccc(Cl)cc1,i,i,i,i,i,i
N#Cc1ccccc1CSc1nnc(-c2ccncc2)o1,49,i,i,i,34,i
